Laboratory results published in PubChem BioAssay (Tox21).
Inconclusive results are not listed. A call without a number means that no potency is given here. Activity calls are given as the source filed them. Unless noted, calls follow the shape of the dose curve; as a rule, active = well fitted curve in the direction sought with a large enough effect in the repeat runs; inconclusive = weak or mixed curves; inactive = no such curve, though single readings can be large; an effect the other way counts as inactive or inconclusive.

Key:
[1] = molecular target: Estrogen receptor beta (Homo sapiens) (UniProt Q92731); test: qHTS assay to identify small molecule agonists of the estrogen receptor beta (ER-beta) signaling pathway (AID 1259377; active = well fitted activation curve with a large enough effect in the signal ratio in the repeat runs, not every such curve was filed as active; the % refers to the signal ratio)
Method in brief: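 Measured by fluorescence intensity from a B/G FRET beta-lactamase substrate (2 h, room temperature) in ER-beta-UAS-bla HEK293T cells treated with DMSO-dissolved compounds for 16 hr at 37C and 5% CO2.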

[2] = molecular target: Estrogen receptor beta (Homo sapiens) (UniProt Q92731); test: qHTS assay to identify small molecule antagonists of the estrogen receptor beta (ER-beta) signaling pathway (AID 1259378; active = well fitted inhibition curve with a large enough effect in the signal ratio in the repeat runs, not every such curve was filed as active; the % refers to the signal ratio; also: potency is read from the fitted curve at half-maximal effect)
Method in brief: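 ER-beta-UAS-bla HEK293T cells in 2% charcoal-stripped FBS medium treated with compound plus 1nM final 17-beta-estradiol for 16 hr at 37C. Beta-lactamase reporter read by FRET substrate fluorescence after 2 hours at room temperature.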

[3] = qHTS assay to identify small molecule agonists of the androgen receptor (AR) signaling pathway in the presence of an antagonist - cell viability counter screen (AID 1259379); also: nearly all actives have a fitted effect of over 25% in size; also: potency is read from the fitted curve at half-maximal effect
Method in brief: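 Cells: MDA-kb2 (MMTV-luc, AR and GR elements), 3,000/well, 5 hr settle. Added: nilutamide 3.0uM final, then compounds (15 conc.). Incubation: 16 hr, 37C, no CO2. Read-out: CellTiter-Fluor, 1 hr, fluorescence.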

[4] = qHTS assay to identify small molecule agonists of the estrogen receptor beta (ER-beta) signaling pathway - cell viability counter screen (AID 1259380); also: nearly all actives have a fitted effect of over 30% in size; also: potency is read from the fitted curve at half-maximal effect
Method in brief: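 HEK293T ER-beta-UAS-bla; 2% CS-FBS; 6 hr pre-plate, 16 hr cpd at 37C/5% CO2; LiveBLAzer read first, then CellTiter-Glo 30 min RT, luminescence.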

[5] = molecular target: Androgen receptor (Homo sapiens) (UniProt P10275); test: qHTS assay to identify small molecule agonists of the androgen receptor (AR) signaling pathway in the presence of an antagonist (AID 1259381; calls by dose curve; also: nearly all actives have a fitted effect of over 15% in size)
Method in brief: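 MDA-kb2 cells, 3,000/well, rested 5hr at 37C/0% CO2 → nilutamide 3.0uM final or buffer → compounds, 15 conc. → 16hr at 37C → ONE-Glo, 30min RT → luminescence.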

[6] = qHTS assay to identify small molecule antagonists of the estrogen receptor beta (ER-beta) signaling pathway - cell viability counter screen (AID 1259382); also: nearly all actives have a fitted effect of over 55% in size; also: potency is read from the fitted curve at half-maximal effect
Method in brief: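 Cells: ER-beta-UAS-bla HEK293T, 2,000/well, 2% CS-FBS, 6 hr settle. Cpd + E2 (1nM final), 16 hr, 37C/5% CO2. Bla FRET substrate 2 hr RT, then CellTiter-Glo 30 min RT, luminescence.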

[7] = qHTS assay to identify small molecule agonists or antagonists of the thyroid stimulating hormone receptor (TSHR) signaling pathway - wild type cell line counter screen (AID 1259384; calls by dose curve)
Method in brief: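 Wild-type Hek293 cells, 800/well, 18 h at 37C, then compound with Ro20-1724 for 30 min RT. cAMP by HTRF (cAMP-d2/anti-cAMP cryptate), 1 h RT, fluorescence read. 15 concentrations, triplicates.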

[8] = molecular target: Thyrotropin receptor (Homo sapiens) (UniProt P16473); test: qHTS assay to identify small molecule antagonists of the thyroid stimulating hormone receptor (TSHR) signaling pathway (AID 1259385; calls by dose curve; also: nearly all actives have a fitted effect of over 20% in size)
Method in brief: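 TSHR-HEK293 cells (800/well) plated 18 h, then compounds with Ro20-1724 and TSH at 1.5 ng/mL final, 30 min at room temperature. cAMP quantified by HTRF (cAMP-d2/anti-cAMP-cryptate, 1 h); 15 concentrations in triplicate.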

[9] = qHTS assay to identify small molecule agonists of the estrogen receptor alpha (ER-alpha) signaling pathway in the presence of an antagonist - cell viability counter screen (AID 1259386);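 also: cells exposed to compounds for 22 h at 37 °C before the viability read; nearly all actives have a fitted effect of over 30% in size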; also: potency is read from the fitted curve at half-maximal effect
Method in brief: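 VM7Luc4E2, stripped-serum pre-culture 5 d; 24hr plating; +ICI-182,780 10.0nM final; cpds 15 conc, 22hr, 37C/5% CO2; CellTiter-Fluor added at 21hr, fluorescence 1hr later.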

[10] = molecular target: Progesterone receptor (Homo sapiens) (UniProt P06401); test: qHTS assay to identify small molecule agonists of the progesterone receptor (PR) signaling pathway (AID 1346784; calls by dose curve; also: nearly all actives have a fitted effect of over 30% in size)
Method in brief: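 The screen uses PR-UAS-bla HEK 293T cells in charcoal-stripped serum (2%). Compounds are applied for 16 hr at 37C after a 6 hr pre-incubation, and reporter activity is detected with a FRET beta-lactamase substrate after 2 hr at room temperature.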

[11] = molecular target: Progesterone receptor (Homo sapiens) (UniProt P06401); test: qHTS assay to identify small molecule antagonists of the progesterone receptor (PR) signaling pathway (AID 1346795; active = well fitted inhibition curve with a large enough effect in the signal ratio in the repeat runs, not every such curve was filed as active; the % refers to the signal ratio; also: potency is read from the fitted curve at half-maximal effect)
Method in brief: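 After 6 hr plating at 37C in 2% stripped-serum medium, PR-UAS-bla HEK293T cells got compounds, then 1 nM R5020. Sixteen hours later, LiveBLAzer substrate was applied for 2 hr at room temperature and fluorescence was recorded.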

[12] = qHTS assay to identify small molecule antagonists of the progesterone receptor (PR) signaling pathway - cell viability counter screen (AID 1346798); also: nearly all actives have a fitted effect of over 50% in size; also: potency is read from the fitted curve at half-maximal effect
Method in brief: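 Viability was determined by ATP-based luminescence (CellTiter-Glo) in PR-UAS-bla HEK293T cells cultured in 2% charcoal-stripped serum and incubated 16 hr with compounds under R5020 stimulation.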

[13] = qHTS assay to identify small molecule agonists of the progesterone receptor (PR) signaling pathway - cell viability counter screen (AID 1346799; calls by dose curve; also: nearly all actives have a fitted effect of over 45% in size)
Method in brief: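 Viability was scored by ATP luminescence (CellTiter-Glo, 30 min, room temperature) in the same wells used for the reporter readout, after 16 hr compound exposure of PR-UAS-bla HEK293T cells.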

[14] = qHTS assay to identify small molecule antagonists of the TGF-beta/Smad signaling pathway - cell viability counter screen (AID 1346824); also: nearly all actives have a fitted effect of over 50% in size
Method in brief: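 SBE-bla HEK 293T cells, incubated overnight, then compound plus 0.25 ng/mL TGF-beta1 (stock added) for 5 hr at 37 C. Viability was read in the same wells by CellTiter-Glo luminescence after 30 min at room temperature.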

[15] = qHTS assay to identify small molecule agonists of the TGF-beta/Smad signaling pathway - cell viability counter screen (AID 1346829); also: top concentration of the series differs between compounds; nearly all actives have a fitted effect of over 45% in size
Method in brief: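 Here the cytotoxicity of library compounds is measured in SBE-bla HEK 293T cells treated for 5 hr, using CellTiter-Glo added to wells already read for the beta-lactamase reporter.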

[16] = qHTS assay to identify small molecule agonists of the TGF-beta/Smad signaling pathway (AID 1346859; active = well fitted activation curve with a large enough effect in the signal ratio in the repeat runs, not every such curve was filed as active; the % refers to the signal ratio; also: series mostly up to about 77 µM)
Method in brief: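 Dual-wavelength fluorescence (460/530 nm emission) quantified beta-lactamase expression under the Smad binding element in HEK 293T cells following 5 hr compound treatment at 37 C.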

[17] = molecular target: Thyrotropin-releasing hormone receptor (Homo sapiens) (UniProt P34981); test: qHTS assay to identify small molecule antagonists of the thyrotropin-releasing hormone receptor (TRHR) signaling pathway (AID 1346877; active = well fitted inhibition curve with a large enough effect in the repeat runs, not every such curve was filed as active; also: series mostly up to about 51 µM)
Method in brief: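 Intracellular calcium fluorescence, read kinetically every second over 3 min, reports TRH-evoked signalling in HEK293 cells carrying TRHR. Test compounds were added 5 min ahead of a 1 nM TRH challenge.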

[18] = molecular target: Thyrotropin-releasing hormone receptor (Homo sapiens) (UniProt P34981); test: qHTS assay to identify small molecule agonists of the thyrotropin-releasing hormone receptor (TRHR) signaling pathway (AID 1346891; calls by dose curve;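 also: HEK293 cells expressing TRHR with calcium dye readout; series mostly up to about 58 µM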)
Method in brief: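 Kinetic fluorescence (3 min, 1 s intervals) reported intracellular calcium after compound transfer onto TRHR-Hek293 cells pre-loaded with dye for 2 h at 37 °C.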

[19] = Human pregnane X receptor (PXR) small molecule agonists, qHTS cell viability counter screen (AID 1346977); also: nearly all actives have a fitted effect of over 50% in size; also: potency is read from the fitted curve at half-maximal effect
Method in brief: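 HepG2 cells stably carrying the PXR-Luc reporter are cultured with 5% charcoal-stripped FBS and treated with compounds for 24hr. CellTiter-Fluor is added at 23hr and fluorescence is read after 1hr.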

[20] = molecular target: Estrogen receptor (Homo sapiens) (UniProt P03372); test: qHTS assay to identify small molecule agonists of the estrogen receptor alpha (ER-alpha) signaling pathway in the presence of an antagonist (AID 1259383; calls by dose curve; also: top concentration of the series differs between compounds; nearly all actives have a fitted effect of over 15% in size)
Method in brief: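 VM7Luc4E2, endog. ER-alpha + 4×ERE-luc; charcoal-stripped FBS, phenol red-free, 5 d; 24hr plating; +10.0nM ICI-182,780 (final); cpds 15 conc, 22hr, 37C/5% CO2; ONE-Glo luminescence.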

Estrogen receptor (Homo sapiens), sequence (P03372 whole entry, looked up): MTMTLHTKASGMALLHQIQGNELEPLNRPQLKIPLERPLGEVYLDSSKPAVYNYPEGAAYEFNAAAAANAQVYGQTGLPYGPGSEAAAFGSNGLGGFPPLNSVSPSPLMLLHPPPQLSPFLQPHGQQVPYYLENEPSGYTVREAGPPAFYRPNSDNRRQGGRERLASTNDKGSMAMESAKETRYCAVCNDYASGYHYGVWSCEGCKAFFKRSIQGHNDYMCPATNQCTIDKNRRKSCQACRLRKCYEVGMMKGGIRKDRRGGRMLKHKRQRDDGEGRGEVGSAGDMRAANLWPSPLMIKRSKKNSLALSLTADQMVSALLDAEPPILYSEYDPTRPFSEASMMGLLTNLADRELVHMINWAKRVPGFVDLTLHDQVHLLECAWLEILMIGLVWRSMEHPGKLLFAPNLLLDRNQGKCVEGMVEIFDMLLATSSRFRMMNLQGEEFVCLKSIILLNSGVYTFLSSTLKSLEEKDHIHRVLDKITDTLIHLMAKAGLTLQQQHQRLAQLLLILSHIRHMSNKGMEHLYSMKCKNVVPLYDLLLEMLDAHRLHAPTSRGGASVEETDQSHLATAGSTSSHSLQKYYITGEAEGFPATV
Progesterone receptor (Homo sapiens), sequence (P06401 whole entry, looked up): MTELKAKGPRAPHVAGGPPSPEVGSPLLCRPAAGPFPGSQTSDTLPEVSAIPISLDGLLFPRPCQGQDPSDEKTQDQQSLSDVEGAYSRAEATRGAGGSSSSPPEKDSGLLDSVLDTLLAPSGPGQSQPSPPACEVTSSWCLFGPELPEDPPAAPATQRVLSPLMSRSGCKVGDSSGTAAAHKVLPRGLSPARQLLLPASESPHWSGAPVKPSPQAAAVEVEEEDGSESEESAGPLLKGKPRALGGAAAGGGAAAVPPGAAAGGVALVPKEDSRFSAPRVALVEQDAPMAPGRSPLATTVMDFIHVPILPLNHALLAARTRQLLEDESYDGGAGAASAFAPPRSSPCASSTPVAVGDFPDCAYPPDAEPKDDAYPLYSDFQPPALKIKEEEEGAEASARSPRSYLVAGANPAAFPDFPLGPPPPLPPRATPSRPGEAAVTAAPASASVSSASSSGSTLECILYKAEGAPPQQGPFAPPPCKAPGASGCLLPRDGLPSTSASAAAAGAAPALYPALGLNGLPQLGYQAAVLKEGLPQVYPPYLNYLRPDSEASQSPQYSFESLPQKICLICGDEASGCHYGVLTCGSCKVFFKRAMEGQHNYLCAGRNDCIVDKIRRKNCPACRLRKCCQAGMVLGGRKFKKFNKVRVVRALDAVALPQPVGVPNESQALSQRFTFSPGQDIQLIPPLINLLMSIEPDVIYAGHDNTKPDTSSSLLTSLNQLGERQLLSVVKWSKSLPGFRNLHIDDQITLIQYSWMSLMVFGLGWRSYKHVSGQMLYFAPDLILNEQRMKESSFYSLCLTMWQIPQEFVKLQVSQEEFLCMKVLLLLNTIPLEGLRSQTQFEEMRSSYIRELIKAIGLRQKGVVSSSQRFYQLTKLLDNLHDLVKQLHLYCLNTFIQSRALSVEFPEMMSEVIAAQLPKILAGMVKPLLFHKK
Androgen receptor (Homo sapiens), sequence (P10275 whole entry, looked up): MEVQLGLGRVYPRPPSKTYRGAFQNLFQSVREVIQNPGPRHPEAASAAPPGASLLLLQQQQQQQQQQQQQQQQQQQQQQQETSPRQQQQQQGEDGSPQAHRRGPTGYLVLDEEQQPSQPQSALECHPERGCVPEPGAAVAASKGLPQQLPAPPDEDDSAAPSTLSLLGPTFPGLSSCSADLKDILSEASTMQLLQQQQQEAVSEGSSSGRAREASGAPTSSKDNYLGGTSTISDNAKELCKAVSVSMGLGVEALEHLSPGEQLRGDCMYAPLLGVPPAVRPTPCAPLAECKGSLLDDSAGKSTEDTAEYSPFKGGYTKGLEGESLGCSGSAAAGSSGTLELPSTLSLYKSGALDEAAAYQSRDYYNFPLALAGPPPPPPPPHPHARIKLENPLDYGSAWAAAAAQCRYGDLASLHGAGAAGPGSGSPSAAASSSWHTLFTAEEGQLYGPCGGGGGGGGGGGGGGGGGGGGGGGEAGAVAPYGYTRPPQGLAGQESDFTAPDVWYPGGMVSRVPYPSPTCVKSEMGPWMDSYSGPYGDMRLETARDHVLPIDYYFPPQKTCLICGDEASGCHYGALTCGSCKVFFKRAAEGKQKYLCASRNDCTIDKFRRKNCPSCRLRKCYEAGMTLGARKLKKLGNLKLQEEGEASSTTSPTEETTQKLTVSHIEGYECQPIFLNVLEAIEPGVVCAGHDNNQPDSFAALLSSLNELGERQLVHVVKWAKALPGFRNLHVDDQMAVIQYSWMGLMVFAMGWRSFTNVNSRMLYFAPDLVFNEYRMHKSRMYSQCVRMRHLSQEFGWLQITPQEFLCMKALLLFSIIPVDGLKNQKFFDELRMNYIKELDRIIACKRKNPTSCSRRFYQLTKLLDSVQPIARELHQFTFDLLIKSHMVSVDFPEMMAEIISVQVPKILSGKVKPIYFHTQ
Thyrotropin-releasing hormone receptor (Homo sapiens), sequence (P34981 whole entry, looked up): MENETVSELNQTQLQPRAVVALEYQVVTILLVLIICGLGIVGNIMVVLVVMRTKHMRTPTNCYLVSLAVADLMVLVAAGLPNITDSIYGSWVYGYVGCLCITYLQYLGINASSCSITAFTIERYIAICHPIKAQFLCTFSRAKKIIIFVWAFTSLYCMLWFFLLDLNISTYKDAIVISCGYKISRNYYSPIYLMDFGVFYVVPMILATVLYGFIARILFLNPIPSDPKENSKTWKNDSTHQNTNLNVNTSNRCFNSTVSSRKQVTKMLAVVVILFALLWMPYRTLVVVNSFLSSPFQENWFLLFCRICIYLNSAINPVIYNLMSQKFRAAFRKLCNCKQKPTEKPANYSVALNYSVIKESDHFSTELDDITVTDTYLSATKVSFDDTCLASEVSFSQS
Thyrotropin receptor (Homo sapiens), sequence (P16473 whole entry, looked up): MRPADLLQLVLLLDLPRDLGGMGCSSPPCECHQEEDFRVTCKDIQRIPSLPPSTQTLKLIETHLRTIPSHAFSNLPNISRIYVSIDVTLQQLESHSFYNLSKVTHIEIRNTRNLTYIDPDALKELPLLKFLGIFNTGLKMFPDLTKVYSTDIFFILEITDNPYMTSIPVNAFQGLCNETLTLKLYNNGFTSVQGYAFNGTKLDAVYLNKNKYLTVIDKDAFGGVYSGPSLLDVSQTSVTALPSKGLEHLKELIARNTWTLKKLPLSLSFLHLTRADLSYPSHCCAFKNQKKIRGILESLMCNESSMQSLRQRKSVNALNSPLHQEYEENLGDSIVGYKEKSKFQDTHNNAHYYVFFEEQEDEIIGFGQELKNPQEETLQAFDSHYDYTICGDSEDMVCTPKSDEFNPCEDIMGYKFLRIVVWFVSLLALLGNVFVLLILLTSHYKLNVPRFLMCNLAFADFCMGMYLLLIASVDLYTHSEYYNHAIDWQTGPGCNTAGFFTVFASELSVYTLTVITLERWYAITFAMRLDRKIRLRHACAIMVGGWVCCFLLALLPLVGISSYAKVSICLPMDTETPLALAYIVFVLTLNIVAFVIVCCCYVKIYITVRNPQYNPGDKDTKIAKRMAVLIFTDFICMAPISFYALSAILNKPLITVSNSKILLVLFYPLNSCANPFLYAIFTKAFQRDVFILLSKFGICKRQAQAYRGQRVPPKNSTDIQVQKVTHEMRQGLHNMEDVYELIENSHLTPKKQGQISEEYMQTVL
Estrogen receptor beta (Homo sapiens), sequence (Q92731 whole entry, looked up): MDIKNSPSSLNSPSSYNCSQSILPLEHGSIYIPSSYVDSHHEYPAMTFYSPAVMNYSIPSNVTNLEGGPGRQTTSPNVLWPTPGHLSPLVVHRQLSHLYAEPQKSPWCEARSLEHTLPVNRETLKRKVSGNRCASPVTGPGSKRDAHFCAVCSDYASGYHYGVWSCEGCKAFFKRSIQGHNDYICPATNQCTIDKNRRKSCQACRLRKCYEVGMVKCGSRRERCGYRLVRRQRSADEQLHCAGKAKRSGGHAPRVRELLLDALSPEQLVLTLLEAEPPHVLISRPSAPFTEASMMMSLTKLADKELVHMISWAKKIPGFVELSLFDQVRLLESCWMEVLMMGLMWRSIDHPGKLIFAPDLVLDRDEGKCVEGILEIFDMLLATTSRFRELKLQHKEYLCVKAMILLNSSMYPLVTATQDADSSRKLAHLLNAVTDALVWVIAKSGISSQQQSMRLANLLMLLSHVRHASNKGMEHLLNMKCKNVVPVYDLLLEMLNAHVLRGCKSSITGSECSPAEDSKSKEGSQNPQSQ

Structure (SMILES) | Potency [1] | Potency [2] | Potency [3] | Potency [4] | Potency [5] | Potency [6] | outcome [7] | Potency [8] | Potency [9] | Potency [10] | Potency [11] | Potency [12] | Potency [13] | Potency [14] | Potency [15] | outcome [16] | Potency [17] | Potency [18] | Potency [19] | Potency [20]
Cc1cccc(OP(=O)(Oc2cccc(C)c2)Oc2cccc(C)c2)c1 | inactive | inactive | inactive | inactive | inactive | inactive | inactive | inactive | inactive | inactive | 43.3 µM (active) | inactive | inactive | inactive | inactive | inactive | inactive | inactive | inactive | 
ClC1=C(Cl)[C@]2(Cl)[C@@H]3[C@@H](Cl)[C@H](Cl)C[C@@H]3[C@@]1(Cl)C2(Cl)Cl | inactive | inactive | inactive | inactive | inactive | inactive |  |  | inactive | inactive |  | inactive | inactive | inactive | inactive | inactive | inactive | inactive | inactive | inactive
Cc1ccc(CCl)cc1 | inactive | inactive | inactive | inactive | inactive | inactive | inactive | inactive |  | inactive |  | inactive |  | inactive | inactive | inactive |  |  | inactive | inactive
C=COCCCl | inactive | inactive | inactive | inactive | inactive | inactive | inactive |  | inactive | inactive | inactive | inactive | inactive | inactive | inactive | inactive | inactive | inactive | inactive | inactive
Cc1cc(C)cc(OP(=O)(Oc2cc(C)cc(C)c2)Oc2cc(C)cc(C)c2)c1 | inactive | inactive | inactive | inactive |  | inactive | inactive | inactive | inactive | inactive |  | inactive |  | inactive | inactive | inactive |  |  | inactive | inactive
Clc1ccc(-c2ccccc2)cc1 | inactive | inactive | inactive | inactive |  | inactive | inactive | inactive | inactive | inactive | inactive | inactive | inactive | inactive | inactive | inactive | inactive | inactive | inactive | inactive
CC(C)C1CCC(Cc2ccc(Cl)cc2)C1(O)Cn1cncn1 (stereo unspecified) | inactive | 24.1 µM (active) | 67.9 µM (active) | 67.9 µM (active) |  | 67.9 µM (active) | inactive |  |  |  |  |  |  |  |  |  |  | inactive | 48.1 µM (active) | inactive
NNC(=O)c1ccccc1 | inactive | inactive | inactive | inactive |  | inactive | inactive | inactive |  | inactive | inactive | inactive | inactive | inactive | inactive | inactive | inactive | inactive | inactive | inactive
Cc1cc(C)c(C2=C(OC(=O)CC(C)(C)C)C3(CCCC3)OC2=O)c(C)c1 | inactive | inactive | inactive | inactive |  | inactive |  |  | inactive |  |  | inactive | inactive | inactive | inactive | inactive |  |  | inactive | inactive
CN(CCCC(O)c1cccnc1)N=O (stereo unspecified) | inactive | inactive | inactive | inactive | inactive | inactive |  | inactive | inactive | inactive |  | inactive | inactive |  | inactive | inactive | inactive | inactive | inactive | inactive
O=[N+]([O-])c1cc(Cl)ccc1Cl | inactive | inactive | inactive | inactive | inactive | inactive |  | inactive | inactive | inactive | inactive | inactive | inactive | inactive | inactive | inactive | inactive | inactive | inactive | inactive
COc1ccc(OC)c(C=O)c1 | inactive | inactive | inactive | inactive |  | inactive |  |  | inactive |  |  | inactive |  | inactive |  | inactive | inactive | inactive | inactive | inactive
CCOP(=S)(OCC)SCS(=O)(=O)CC | inactive | inactive | inactive | inactive | inactive | inactive | inactive | inactive |  | inactive |  | inactive | inactive |  | inactive | inactive | inactive | inactive | inactive | inactive
COc1cccc2c1C(=O)c1c(O)c3c(c(O)c1C2=O)C[C@@](O)(C(=O)CO)CC3OC1CC(N2CCOC(OC)C2)C(O)C(C)O1 (stereo partly specified) | inactive | 0.168 µM (active) | 13.3 µM (active) | inactive | inactive | inactive | inactive |  | 10.6 µM (active) |  |  | 0.266 µM (active) |  | inactive | inactive |  |  |  | 0.168 µM (active) | inactive
Fc1cccc(Cl)c1CCl | inactive | inactive | inactive | inactive |  | inactive |  | inactive |  | inactive |  | inactive | inactive |  | inactive | inactive | inactive | inactive | inactive | inactive
BrCBr | inactive | inactive | inactive | inactive |  | inactive | inactive | inactive | inactive | inactive | inactive | inactive | inactive |  | inactive | inactive | inactive | inactive | inactive | inactive
